Data reported in PubChem BioAssay AID504371 (National Center for Advancing Translational Sciences (NCATS), 2011).
Inconclusive results are not listed. A call without a number means that no potency is given here. Calls of active or inactive are those of the source. The call rests on the fitted dose curve; in most records, active means well fitted curve in the direction sought with a large enough effect; inconclusive means small, poorly fitted or top-dose-only effect, or another doubt; inactive means no such curve, though single readings can be large or run the other way.

Assay: qHTS Assay for Compounds Blocking the Interaction Between CBF-beta and RUNX1 for the Treatment of Acute Myeloid Leukemia: ME-1 cellular proliferation, SAR for Probe
From the text: NIH Chemical Genomics Center [NCGC] NIH Molecular Libraries Probe Production centers Network [MLPCN] MLPCN Grant: X01MH083259-01 Assay Submitter (PI): Paul Liu NCGC Assay Overview: Core Binding Factor (CBF) abnormalities are associated with 20-25% of all acute myeloid leukemias (AML), of which 5-10% are further sub classified as acute myelomonocytic leukemia with eosinophilia, also known as M4Eo in the FAB classification scheme. This subtype of leukemia is usually associated with chromosome 16 inversion (p13:q22). Chromosome 16 inversion results in formation of the fusion oncogene CBFB-MYH11, which encodes the fusion protein CBF-beta-SMMHC. […] It has been hypothesized that the interference of CBF-beta and RUNX1 binding could have therapeutic implications for patients with CBF mediated leukemias. We developed a CBF-beta and RUNX1 binding assay in AlphaScreenTM format and optimized it for high throughput screening to search for inhibitors. […]
NCGC Assay protocol: 2uL/well media was dispensed per well into 1536-well white solid-bottom plates using Multidrop Combi dispenser. […] The plates were incubated at 37 °C with 5% CO2 and 95% humidity for 48 hours, and then ATP content was measured following the addition of 4uL/well of ATPlite reagent and a 20 min incubation on a ViewLux plate reader.

Row | SMILES | Potency
1 | CCc1sc(N)nc1-c1ccc(OC)cc1 | inactive
2 | Nc1ccc(Cl)cc1C(=O)c1ccc[nH]1 | 109 µM (active)
